M1 antag – antagonists of rat M1 muscarinic receptor; CHO-M1 cells, Fluo-4 calcium, ACh EC80 antagonist mode; active compounds read low; B-score at 10 µM; 64,000 tested, 3.4% active; AID 628, 2007;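 active = calcium fluorescence response, raw or row-and-column corrected B-score, differing from the plate sample mean either way at a set confidence level, mostly lower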
PLAP act – PLAP enzyme activators, biochemical, luminescence, HTS; Alkaline phosphatase, placental type (Homo sapiens), P05187; purified PLAP enzyme, luminescent substrate read-out; active compounds read high; activation fold at 20 µM; 96,000 tested, 1.2% active; AID 696, 2007; in the data active = activation fold above about 2
Cav32 inh – Cav3.2 calcium influx blockers – cell-based, Fluo-4 calcium fluorescence, FDSS, MLSMR library, primary screen. Voltage-dependent T-type calcium channel subunit alpha-1H (Homo sapiens), O95180. Cav3.2-expressing cells; active compounds read low. B-score at 10 µM. 100,000 tested, 4% active. AID 449739, 2010;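 active = single-dose well whose peak fluorescence ratio is a statistical outlier from its plate by either plate-standardised score or position-corrected B-score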
M1 ag – M1 muscarinic receptor agonists, primary screen, CHO-M1 cells, Fluo-4 calcium, agonist mode; Muscarinic acetylcholine receptor M1; Fluo-4 calcium fluorescence; active compounds read high; B-score at 10 µM; 64,000 tested, 3% active; AID 626, 2007;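 active = fluorescence rise, raw or as B-score row- and column-corrected plate score, outside the 99.7% band of its plate's samples, either direction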
HER2 expr 66K – inhibitors of Her2 protein expression, primary screen, SKBR-3 cells, AlphaScreen, 66K library; SKBR-3 HER2 protein level, 18-24 h; active compounds read low; HER2 level % of control, % at 10 µM; 65,000 tested, 0.69% active; AID 645, 2007;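 active = HER2 level under 5% of the carrier-only control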;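 also: 100% = DMSO carrier and 0% = 500 nM PU-H71 HSP90 inhibitor; lower value means stronger loss of Her2 protein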
Target sequence (P04626 whole entry, looked up): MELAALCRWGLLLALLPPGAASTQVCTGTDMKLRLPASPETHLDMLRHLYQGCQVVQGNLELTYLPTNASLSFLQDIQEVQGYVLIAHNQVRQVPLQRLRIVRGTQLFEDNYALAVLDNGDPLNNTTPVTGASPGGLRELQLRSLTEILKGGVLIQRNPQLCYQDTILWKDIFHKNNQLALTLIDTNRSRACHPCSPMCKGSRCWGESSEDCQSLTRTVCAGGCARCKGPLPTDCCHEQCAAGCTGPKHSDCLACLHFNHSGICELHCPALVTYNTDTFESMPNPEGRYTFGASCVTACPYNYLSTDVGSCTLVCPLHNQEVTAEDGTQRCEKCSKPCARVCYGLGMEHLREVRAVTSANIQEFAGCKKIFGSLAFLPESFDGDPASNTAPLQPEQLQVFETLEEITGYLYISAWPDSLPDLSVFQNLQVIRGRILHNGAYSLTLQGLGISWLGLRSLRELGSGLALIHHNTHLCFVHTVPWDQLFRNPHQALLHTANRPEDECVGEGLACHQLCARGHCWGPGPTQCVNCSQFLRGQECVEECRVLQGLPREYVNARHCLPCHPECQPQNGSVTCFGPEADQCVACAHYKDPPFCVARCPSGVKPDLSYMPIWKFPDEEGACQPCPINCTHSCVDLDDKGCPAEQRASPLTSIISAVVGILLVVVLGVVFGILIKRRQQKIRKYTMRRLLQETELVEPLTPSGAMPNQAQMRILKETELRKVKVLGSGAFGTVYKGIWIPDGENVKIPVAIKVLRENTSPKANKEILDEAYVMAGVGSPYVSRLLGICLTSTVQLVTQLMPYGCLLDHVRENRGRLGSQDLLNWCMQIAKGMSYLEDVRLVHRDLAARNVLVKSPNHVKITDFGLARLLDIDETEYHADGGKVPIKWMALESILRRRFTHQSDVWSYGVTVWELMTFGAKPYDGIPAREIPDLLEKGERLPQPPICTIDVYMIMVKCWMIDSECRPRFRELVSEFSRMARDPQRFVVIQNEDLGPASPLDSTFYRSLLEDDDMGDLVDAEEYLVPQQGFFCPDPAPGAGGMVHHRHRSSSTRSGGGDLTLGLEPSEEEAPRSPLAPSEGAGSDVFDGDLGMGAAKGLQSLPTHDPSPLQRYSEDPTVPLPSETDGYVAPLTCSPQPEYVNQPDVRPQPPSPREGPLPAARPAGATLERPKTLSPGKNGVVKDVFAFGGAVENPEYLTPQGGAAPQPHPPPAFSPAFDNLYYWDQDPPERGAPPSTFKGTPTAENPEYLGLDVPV
* hit, by the source's call; x = no result given. In the library only some 7.9% were active in any assay of this set; here they are far more common.

SMILES	M1 antag	PLAP act	Cav32 inh	M1 ag	HER2 expr 66K
COc1ccc(/C=C/C(O)=C2/C(=O)N(C)C3(C)CC2c2ccccc2O3)cc1 (centres undefined)	-0.025	1	-5*	2.5	-6.0*
Cc1ccc2nc(NC(=O)COC(=O)c3ccc(Br)o3)sc2c1	x	1.1	-0.025	x	x
CCN(CC)c1ccc(/C=C/c2nc3ccccc3s2)cc1	x	1	-3.9*	x	x
COC(=O)c1cccc(-n2nnnc2SCC(=O)Nc2nc3c(s2)CCCC3)c1	-0.032	1.2	-4.8*	-0.76	122
Nc1cc(-c2ccc(Cl)cc2)nn1S(=O)(=O)c1cccc2nsnc12	x	0.7	-6.4*	x	x
Fc1ccc(-c2cnc[nH]2)cc1	1.9*	0.9	x	-0.04	104
C=CCN1C=CC(=O)CC1	x	x	1.2	x	x
O=C(Cc1cccs1)N1CCCC(c2nc3c(nnn3Cc3cccc(Cl)c3)c(=O)[nH]2)C1 (centres undefined)	-0.33	1.5	-1	0.75	75
O=c1c2ccccc2c(-c2ccccc2)nn1-c1ccc(Cl)c(Cl)c1	x	0.8	-0.84	x	x
c1cc(-c2nnc3n2CCCCC3)ccn1	-0.11	1	0.55	-0.65	141
O=C(O)C(=O)/C(=C\c1ccccc1)c1ccc2ccccc2n1	x	1	-0.26	x	x
CCC(Cc1ccccc1)NC(=O)CCn1cccc1 (centres undefined)	x	1.1	-1.4	x	x
Cc1c(CCO)c(=O)n(-c2ccccc2)n1S(=O)(=O)c1c(Cl)cc(Cl)cc1Cl	x	1	-5.5*	x	x
O=C1c2ccccc2N2C(=O)c3ccccc3[C@H]2N1c1ccccc1	x	0.9	x	x	x
O=C(Cn1[nH]c(=O)c2ccccc2c1=O)OCC(=O)N(Cc1ccccc1)Cc1ccccc1	x	1	-4.4*	x	x
O=C(c1ccccc1)c1cccc(NC(=O)c2ccc(Br)o2)c1	x	1.4	-3.7*	x	x
COC(=O)C(C)N(C(=O)c1cccc2ccccc12)c1c(C)cccc1C (centres undefined)	x	1.3	-7.1*	x	x
Cc1ccc(C)c(Cn2cnc3c(cnn3C(C)(C)C)c2=O)c1	x	1	-4.8*	x	97
COc1ccc(-c2nnc(SCC(=O)Nc3cc(F)ccc3C)o2)cc1	-0.0063	1.3	-5.6*	-1.5	91
CC(C)=C1C2CCC1C1C(=O)N(NC(=O)COc3ccc(C(C)(C)C)cc3)C(=O)C21 (centres undefined)	x	1.3	-8.4*	x	x
CCc1ccc(NC(=O)CSc2nc3cc(C(=O)OC)ccc3c(=O)n2Cc2ccco2)cc1	0.22	1	-0.086	-0.45	116
CCn1cc(S(=O)(=O)CC(=O)N2CCc3ccccc32)c2ccccc21	-0.065	x	-0.042	0.099	1.6*
COc1ccc(S(=O)(=O)NCCSCc2ccccc2C)cc1Br	x	0.7	-4.9*	x	x
Cc1cccc(N2CCN(C(=O)CCCOc3ccccc3)CC2)c1C	-0.54	1.4	-7.7*	-0.12	160
COC(=O)C(NC(=O)COc1ccccc1)(Nc1nc2c(s1)CCCC2)C(F)(F)F (centres undefined)	x	x	-6.3*	x	x
SMILES	M1 antag	PLAP act	Cav32 inh	M1 ag	HER2 expr 66K
Cn1c(=O)c(C(=O)Nc2ncccc2O)c(O)c2ccccc21	0.012	2.2*	0.17	-0.63	74
COCCN(C(=O)Cc1cccs1)C(C(=O)NCc1ccc(OC)cc1)c1ccc(C)cc1 (centres undefined)	x	1.4	-1.2	x	x
CC(C)Cc1nc(N2CCN(C(=O)C(C)C)CC2)c(C#N)c2c1CCC2	0.57	1.1	-5.7*	2.5	106
Cc1nn(C)c(C)c1/C=N/O	x	0.9	-0.081	x	x
Cc1ccc(S(=O)(=O)N2CCN(CC(=O)NC3CCCc4ccccc43)CC2)c(C)c1 (centres undefined)	x	71	-2.4	x	x
CC(C)c1nc(SCC(=O)NCc2ccc3c(c2)OCO3)c2c(=O)n(C)c(=O)n(C)c2n1	0.061	x	x	-0.43	89
O=C1N(CC(=O)N2CCc3ccccc32)CCN1Cc1ccccc1Cl	1	0.8	-3.5*	0.73	94
O=C(Oc1ccc(F)cc1C(=O)/C=C/c1cccs1)c1cccc([N+](=O)[O-])c1	x	0.9	-1.7	x	x
COc1ccc2c(c1OC)C(=O)NC(C)=C(C(=O)OC(C)(C)C)C2O (centres undefined)	0.88	1.2	2.3	1.1	66
COc1ccc(S(=O)(=O)NC(C)C(=O)O)cc1 (centres undefined)	x	1	0.19	x	x
COC(=O)CNC(c1ccccc1)c1cc(Br)ccc1NC(=O)OCc1ccccc1 (centres undefined)	x	1.1	-9.4*	x	x
CC1=CC2=NC(=O)CC(C)(C(=O)N(CC(=O)NC(C)(C)C)Cc3cccs3)N2C=C1 (centres undefined)	x	0.9	x	x	x
O=C(c1ccccc1NS(=O)(=O)c1ccc(Br)s1)N1CCCC1	-0.4	1.3	-1.8	1.8	139
COc1ccc(N2CCN(Cc3nc(N)nc(Nc4ccc(C)c(Cl)c4)n3)CC2)cc1	-0.22	1.4	-5.2*	0.45	84
CCOc1ccc2nc(Nc3nc(CSc4nnnn4-c4ccccc4)cc(=O)[nH]3)nc(C)c2c1	x	2.5*	-1.2	x	x
CC(C)Cc1nc2sc3c(NCc4ccco4)ncnc3c2c2c1COC(C)(C)C2	x	1.5	-0.5	x	x
COC(=O)CSc1nnc(CNc2ccc(OC)cc2)n1C	0.56	1	0.57	-0.24	97
COc1ccc2noc3c2c1C(=O)c1ccccc1-3	-12*	x	x	354*	65
CCOC(=O)N1CCN(C(=O)c2cc(Cl)c(Cl)cc2C(=O)O)CC1	1.3	1.1	0.04	4.6*	191
COc1ccc(Cl)cc1C(=O)NNC(=S)NC(=O)c1cc(-c2ccccc2)nc2ccccc12	x	1.5	x	x	x
COc1ccc2nc(Nc3nc(CSc4nnnn4-c4ccccc4)cc(=O)[nH]3)nc(C)c2c1	x	2.2*	-0.51	x	x
CC(C)(C)OC(=O)NCCc1nnc(SCc2ccccc2Cl)o1	-0.33	1.7	-1.6	-0.88	96
Cc1ccc(C(O)c2nc3ccccc3n2C(C)C)cc1 (centres undefined)	-0.57	2.6*	x	0.037	76
CC(NC(=O)CSc1nnc(-c2cccc(S(=O)(=O)N3CCCCC3)c2)o1)C12CC3CC(CC(C3)C1)C2 (centres undefined)	x	1.7	-7*	x	x
CCCn1c(C(O)c2ccc(OC)cc2)nc2ccccc21 (centres undefined)	x	x	-0.16	x	x
COc1ccc(F)cc1S(=O)(=O)N1CC(C)CC(C)C1 (centres undefined)	x	1	-1.5	x	x
